Laboratory results from PubChem BioAssay (NCI).
This is part of a sample that, as a whole, favours compounds with a hit. Of some 79,000 tested, about 15% had one in any assay. Values without a mark were called inactive. The source made the active and inactive calls. Rule as the data show it: active = growth inhibition above about 70%; inactive = the rest.

Legend:
[1] = NCI Yeast Anticancer Drug Screen. Data for the rad50 strain (AID 155);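 also: 0% = growth of vehicle-only cultures of the same strain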; conditions: S. cerevisiae rad50 strain growth inhibition; at 50.0 µM; stronger effect = higher value
In short: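 Inhibition values express reduced yeast growth in compound-treated cultures relative to vehicle-treated controls.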

[2] = NCI Yeast Anticancer Drug Screen. Data for the mec2-1 strain (AID 157); conditions: S. cerevisiae mec2-1 strain, at 50.0 µM, stronger effect = higher value
In short: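 Vehicle-treated cultures served as reference for growth inhibition of compound-exposed mec2-1 yeast.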

[3] = NCI Yeast Anticancer Drug Screen. Data for the sgs1 mgt1 strain (AID 161);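 also: 0% = growth of cultures given vehicle only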; conditions: S. cerevisiae sgs1 mgt1 strain, at 50.0 µM, stronger effect = higher value
In short: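 Inhibition of yeast growth, normalised to vehicle-treated controls, is reported for a strain bearing genetic alterations in DNA damage repair.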

[4] = NCI Yeast Anticancer Drug Screen. Data for the cln2 rad14 strain (AID 165);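 also: 0% = growth equal to vehicle treated cultures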; conditions: S. cerevisiae cln2 rad14 strain, at 50.0 µM, stronger effect = higher value
In short: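 Each compound was tested on cln2 rad14 yeast. Inhibition of growth was calculated against vehicle-exposed controls.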

[5] = NCI Yeast Anticancer Drug Screen. Data for the bub3 strain (AID 167); conditions: S. cerevisiae bub3 mutant strain, at 50.0 µM, stronger effect = higher value
In short: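 Steps: expose the mutant yeast strain to compound; grow alongside vehicle-treated cultures; measure growth; express inhibition against the vehicle cultures.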

[6] = NCI Yeast Anticancer Drug Screen. Data for the mlh1 rad18 strain (AID 175); conditions: S. cerevisiae mlh1 rad18 strain growth inhibition; at 50.0 µM; stronger effect = higher value
In short: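 Vehicle-treated cultures served as the reference for growth inhibition in a yeast strain carrying DNA damage repair alterations exposed to each compound.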

Row | Compound | growth inhibition [1] [%] | growth inhibition [2] | growth inhibition [3] [%] | growth inhibition [4] [%] | growth inhibition [5] | growth inhibition [6]
1 | COc1ccccc1NC(=O)C1=C(C)NC(C)=C(C(=O)Nc2ccccc2OC)C1c1c(Cl)cccc1Cl | 15.6 | 3.75% | -11.8 | -6.05 | 0.2% | 26.6%
2 | C/C(CC1CC=CCC1)=N\NC(N)=O (stereo not given) | -16.1 | -4.7% | -2.6 | -20.5 | -3.8% | 30.8%
3 | Cc1cc(C)nc(N)c1 | 3.75 | -11.8% | -0.4 | -21.8 | -3.25% | 3.05%
4 | CN(C)Cc1cc(C(C)(C)C)ccc1-c1ccc(C(C)(C)C)cc1CN(C)C | -42.4 | -17.6% | -39.5 | 12.6 | -31.2% | -30.9%
5 | CC(=O)Oc1nnc(-c2ccccc2)c(-c2ccccc2)n1 | 24.5 | 16.9% | 17.1 | 13.8 | 7.4% | 17.3%
6 | Cc1ccc(Cl)cc1NC(=O)Nc1cc(Cl)c(Cl)cc1C | 3.55 | 45% | 43.5 | -2.5 | 45.9% | 33.3%
7 | O=C(Cl)N(C1CCCCC1)C1CCCCC1 | -19 | -8.8% | -1.5 | -10.9 | 2.35% | -12.9%
8 | CC(=O)OC1CCC2(C)C3CCC4(C)C(C(C)CCCC(C)C)CCC4C3CC(=O)C23CC13 (stereo not given) | 32 | -3.85% | 13.2 | 6.9 | -6.3% | 17.9%
9 | CCOC(=O)Cc1c(Cc2[nH]c(C(=O)OCc3ccccc3)c(CC(=O)OCC)c2CC(=O)OCC)[nH]c(C(=O)OCc2ccccc2)c1CC(=O)OCC | -10.7 | -21.6% | -19 | -3.1 | -3.35% | -17.3%
10 | C(=C\c1ccc(OCc2ccccc2)cc1)/c1ccc(OCc2ccccc2)cc1 | -5.5 | -13.7% | -13.6 | -7.6 | -24.6% | -26%
11 | O=C1c2scnc2-c2nccc3c2c1nc1ccccc13 | 60.3 | 75.5% (active) | 66.8 | 53.2 | 80.9% (active) | 74.9% (active)
12 | CCCCNC(=O)c1ccccc1N | -20.2 | -6.15% | -30.7 | -8 | -16% | -22.4%
13 | O=[N+]([O-])c1cc(Br)ccc1N1CCCC1 | -8.7 | 4.2% | 4.05 | -11.7 | -2.3% | -6.85%
14 | COC(=O)C(=[N+]=[N-])C(=O)c1ccccc1[N+](=O)[O-] | 30.5 | 27.4% | 15.8 | 18.5 | 6.9% | 14.5%
15 | CCCCCC(CN(C)C)C(=O)CC(SCC)c1ccccc1 (stereo not given) | 27.7 | 20.4% | 8.85 | 1.05 | 18.6% | 16.8%
16 | CCC(COC(=O)CC[C@@H](NC(=O)C(C)NC(=O)C(C)OC1C(O)C(CO)OC(OCc2ccccc2)C1NC(C)=O)C(N)=O)NC1c2ccccc2Nc2cccc([N+](=O)[O-])c21 (stereo not given in full) | 5.65 | -9.7% | -13.8 | 6.4 | -17.9% | -10.7%
17 | O=C(c1ccccc1)C(O)(c1ccccc1)c1ccccc1 | 37.5 | -18.2% | 3.8 | -31.1 | 22.1% | 0.8%
18 | Cc1nc2c(SCc3ccccc3)ncnc2o1 | 16.1 | -9.5% | 14.9 | 22.8 | 35.4% | 19.5%
19 | C=CC(C)(C)NC(C(=O)N1CCC[C@H]1c1nc(-c2nc(C(=O)OCC=C(C)C)c(C)o2)c(C)o1)C(C)C (stereo not given in full) | -4.25 | -10.7% | 15.6 | -11.3 | 3.05% | -2.85%
20 | Cc1cccc[n+]1CC(=O)c1ccccc1[N+](=O)[O-] | -5 | 6.85% | -3.3 | -6.55 | -20.6% | 8.1%
